Experimental data taken from PubChem BioAssay AID2451 (National Center for Advancing Translational Sciences (NCATS), 2010).
In all, about 290,000 compounds went through this assay and about 2,100 (0.72%) were called active. Another 4% or so got no clear call; they are omitted. This excerpt belongs to a sample that is enriched for actives. Unmarked numbers belong to inactive results. The call rests on the fitted dose curve; in most records, active means well fitted inhibition curve with a large enough effect; inconclusive means small, poorly fitted or top-dose-only effect, or effect the other way; inactive means flat fitted curve, though single readings scatter.
Further: nearly all actives have a fitted effect of over 55% in size.
On the % scale 0 is the no-effect control and ±100 the full control effect; potency means the concentration at half of the fitted maximal effect.

The compounds below were run against Fructose-bisphosphate aldolase (Giardia intestinalis (strain ATCC 50803 / WB clone C6)) (UniProt A8B2U2) (assay: qHTS Assay for Inhibitors of Fructose-1,6-bisphosphate Aldolase from Giardia Lamblia). Details: purified Giardia FBPA; series mostly up to 59.6 µM; activity, negative = inhibition: at the top concentration.
Chain of Fructose-bisphosphate aldolase (Giardia intestinalis (strain ATCC 50803 / WB clone C6)) (A8B2U2 whole entry, looked up): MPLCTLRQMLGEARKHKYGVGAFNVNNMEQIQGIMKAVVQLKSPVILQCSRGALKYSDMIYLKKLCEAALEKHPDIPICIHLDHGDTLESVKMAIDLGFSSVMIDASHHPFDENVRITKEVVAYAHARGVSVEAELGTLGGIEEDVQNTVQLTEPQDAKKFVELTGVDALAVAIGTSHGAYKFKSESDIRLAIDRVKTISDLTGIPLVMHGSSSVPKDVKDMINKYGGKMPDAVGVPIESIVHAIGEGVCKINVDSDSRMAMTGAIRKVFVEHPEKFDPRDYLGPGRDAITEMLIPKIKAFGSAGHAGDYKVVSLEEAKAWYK
Description: Assay Provider: Osnat Herzberg, University of Maryland
The objective of this project is to obtain compounds that inhibit Giardia lamblia growth. G. lamblia is a human pathogen which afflicts impoverished nations; it is the most common cause of outbreaks of diarrhea in the United States. During the course of our study of potential drug targets in Giardia, we have identified the Class II (Zn2+ functions in electrophilic catalysis) fructose-1,6-bisphosphate aldolase (FBPA) as an excellent candidate for drug targeting. FBPA is a key glycolytic pathway enzyme, essential for G. lamblia survival. The human FBPA belongs to the Class I aldolases, which have a different substrate binding site structure and a radically different catalytic mechanism (employing a lysine-Schiff base intermediate). Therefore, affinity-based or mechanism-based inhibitors of the Giardia FBPA are expected not to interfere with the catalytic function of the human FBPA.
A glyceraldehyde-3-phosphate dehydrogenase/triose phosphate isomerase/NAD/arsenate coupled assay was adapted to the 1536-well HTP format for use in the primary screen. This was done by coupling it to a diaphorase/resazurin/resorufin reaction that can be monitored by fluorescence (excitation, 544 nm; emission, 590 nm). Compounds identified in this screen will be further evaluated by coupling the glycerol-3-phosphate/triose phosphate isomerase/NADH assay to a phenazine methosulfate/tetranitroblue tetrazolium color reaction. False positives due to the dehydrogenases and diaphorase inhibition will be eliminated, and selectivity assay will triage inhibitors of mammalian triose phosphate isomerase and the Class I FBPA. G. lamblia FBPA inhibitors identified by the in vitro analyses will be examined for growth inhibition of Giardia trophozoites, and for cytotoxicity in human cells.
Step,Parameter,Value,Description
1,Enzyme reagent,2 uL,40 nM FBPA
2,Compound,23 nL,3.68 nM-57.5 uM final concentration
3,Time,10 min,RT Incubation
4,Substrate/detection Reagent,2 uL,Substrate + enzyme coupling system + AmpLite Red kit
5,Time,20 min,RT Incubation
6,Detector,525 nm/598 nm (Fluorescence),ViewLux Fluorescence Read (Read 1)
1,Medium-binding black solid-bottom Kalypsys plates. FRD or Kalypsys dispenser, 2 uL of FBPA enzyme. Bottle kept at 4C.
2,Compound Library (10 mM ,1:5 dilution). Pin-transferred for a [final] range of 3.68 nM-57.5 uM.
4,FRD or Kalypsys dispenser, 2 uL of reaction mixture. Bottle kept at 4C and covered in foil to protect from light.
6,ViewLux Protocol 1194; Excitation filter wheel A (525/20 Pol; BODIPY TMR FP), Emission filter wheel B (598/25 S; BODIPY TMR FP S).
Keywords: Fructose-bisphosphate aldolase, FBPA , Giardia lamblia , Giardia, HTS, Inhibitors
`CN(C)CCCn1c(=O)n(Cc2ccccc2)c(=O)c2c3c(sc21)CCCCC3` was tested, and the “activity, negative = inhibition” value was 3.4%. `COC(=O)N1CCC2(CCCN(Cc3ccccc3OC)C2)CC1` was tested, and the “activity, negative = inhibition” value was 5.48%. `Cc1nc(-c2ccc(Cl)cc2)sc1C(=O)NN` was tested, and the “activity, negative = inhibition” value was -0.949%. `O=C(NCCN1CCN(C(=O)c2cccc([N+](=O)[O-])c2)CC1)C(=O)NCc1ccc(Cl)cc1` was tested, and the “activity, negative = inhibition” value was 6.63%. For `CCCN1CCN(CCCNC(=O)CN2C(=O)COc3ccccc32)CC1`, the “activity, negative = inhibition” value was -3.07%. For `Cn1c(SCC(=O)N/N=C/c2ccc(O)c(O)c2)nc2ccccc21`, the “activity, negative = inhibition” value was -28.4%. In the case of `COc1ccccc1/C=N/N1CCN(Cc2ccccc2Cl)CC1`, the “activity, negative = inhibition” value is reported as -9.55%. `Cc1cc(NC(=O)CCN2CCN(Cc3ccccc3)CC2)ccc1Br` was tested, and the “activity, negative = inhibition” value was -20.8%. With `O=C(NC(=S)N1C[C@H]2C[C@H](C1)c1cccc(=O)n1C2)c1ccc(F)cc1` the Potency was 7.94 µM (active). With `CC(C)c1ccc(S(=O)(=O)N2CCC3(CC2)OCCO3)cc1` the “activity, negative = inhibition” value was 7.89%. With `C=CCSc1nc2c(c(=O)[nH]c(=O)n2C)n1Cc1ccccc1` the “activity, negative = inhibition” value was 18.8%. `CC(C)CCNC(=O)c1ccc2c(Cl)c3c(nc2c1)CCC3` was tested, and the “activity, negative = inhibition” value was 8.8%. `O=C(NC(=S)Nc1ncccn1)c1ccccc1Br` was tested, and the Potency was 3.98 µM (active). With `Cc1cccc(S(=O)(=O)N2CN(CC3CCCO3)c3nc4ccccc4nc32)c1` (stereo unspecified) the “activity, negative = inhibition” value was 1.71%. For `CNC(=S)NNC(=O)c1cccn(Cc2ccccc2)c1=O`, the “activity, negative = inhibition” value was 1.08%. In the case of `Cn1c(=O)n(C)c2cc(S(=O)(=O)Nc3ccc(F)cc3)ccc21`, the “activity, negative = inhibition” value is reported as 0.615%. In the case of `CC(=O)NCCC(=O)Nc1cc(S(=O)(=O)N2CCOCC2)ccc1N1CCOCC1`, the “activity, negative = inhibition” value is reported as 6.3%. In the case of `CCOc1ccc(OCC)c(NC(=O)CCS(=O)(=O)c2ccc(C)cc2)c1`, the “activity, negative = inhibition” value is reported as 7.51%. For `COc1cc(OC)c(C(=S)N2CCCC2)cc1OC`, the “activity, negative = inhibition” value was -20.3%. `CCS(=O)(=O)Nc1ccc(C(=O)NCCSc2ccccc2)cc1` was tested, and the “activity, negative = inhibition” value was 9.82%. In the case of `COc1ccccc1-c1nnc(NC(=O)c2cccc(N3C(=O)CCC3=O)c2)o1`, the “activity, negative = inhibition” value is reported as 10.3%. With `Cc1cc(S(=O)(=O)c2cc3ccc(O)c(C)c3oc2=O)ccc1F` the “activity, negative = inhibition” value was 9.55%. For `O=C(CCC(=O)n1ncc2ccccc21)NCc1ccccc1Cl`, the “activity, negative = inhibition” value was 8.97%. In the case of `O=C(NCCCc1ccccc1)c1cc(COc2c(F)cccc2F)on1`, the “activity, negative = inhibition” value is reported as -2.9%. `CC(=O)N[C@@H](C)C(=O)N1CCC(n2nccc2NC(=O)CCCc2ccccc2)CC1` was tested, and the “activity, negative = inhibition” value was -11.4%. `COc1ccc(CNCCc2c[nH]c3ccccc23)cc1OC` was tested, and the Potency was 17.8 µM (active). For `CC(C)(c1ccccc1)c1ccc(OCCN2CCCC2)cc1`, the Potency was 22.4 µM (active). In the case of `c1ccc2c(c1)CCc1snnc1-2`, the “activity, negative = inhibition” value is reported as 2.66%. With `CO/N=C(\C(=O)N[C@@H]1C(=O)N2C(C(=O)O)=C(COC(C)=O)CS[C@H]12)c1csc(N)n1` (stereo in doubt) the Potency was “inactive”. `COC(=O)c1ccccc1NC(=S)NC(=O)c1ccccc1F` was tested, and the “activity, negative = inhibition” value was -16.7%. In the case of `CC[C@]1(c2ccccc2OC)C(=O)N(C(=O)OC)N1C(=O)OC`, the “activity, negative = inhibition” value is reported as 5.5%. `COc1cc(CN2CC(C)CC(C)C2)cc([N+](=O)[O-])c1O` (stereo unspecified) was tested, and the “activity, negative = inhibition” value was -12.8%. For `CC(C)CCn1c(=O)c2c(nc3n2CCCN3Cc2ccccc2)n(C)c1=O`, the “activity, negative = inhibition” value was 4.15%. For `COC(=O)C1=CN(c2ccc(F)c(F)c2)C=C(C(=O)OC)C1c1ccc([N+](=O)[O-])cc1`, the “activity, negative = inhibition” value was 0.105%. In the case of `CCCCOC(=O)Nc1nnc(CC(=O)NCc2ccccc2)s1`, the “activity, negative = inhibition” value is reported as -0.363%. `C=CCNC(=S)N/N=C/c1ccc(C)s1` was tested, and the “activity, negative = inhibition” value was 5.8%. For `Cc1cc(C)c2c(=O)[nH]c(SCC(=O)Nc3ccc(Br)cc3)nc2n1`, the Potency was 31.6 µM (active). With `Cc1ccc(C(=O)Nc2nnc(C3=COCCO3)o2)cc1C` the Potency was 31.6 µM (active). In the case of `COc1ccccc1-c1nnc(NC(=O)c2ccc3ncsc3c2)o1`, the “activity, negative = inhibition” value is reported as 28.4%. In the case of `Cc1cc(C)cc(N(CC(=O)NC2CCCC2)C(=O)CCC(=O)Nc2nccs2)c1`, the “activity, negative = inhibition” value is reported as -3.79%. `COc1cc(NC(=O)NCC2CCN(Cc3ccc(C)cc3)CC2)cc(OC)c1OC` was tested, and the “activity, negative = inhibition” value was 8.41%. `Cc1ccc(CNC(=O)C2CCCN2S(=O)(=O)c2ccc3c(c2)C(C)(C)C(=O)N3C)cc1` (stereo unspecified) was tested, and the “activity, negative = inhibition” value was -6.54%. In the case of `CCS(=O)(=O)c1cc([N+](=O)[O-])c(Sc2ccccc2N)s1`, the Potency is reported as 15.8 µM (active). In the case of `CCCOc1ccc(-c2nc(N)n[nH]2)cc1`, the “activity, negative = inhibition” value is reported as -0.264%. With `O=C(Nc1cccc2ncccc12)C(Cl)(Cl)Cl` the “activity, negative = inhibition” value was 0.917%. For `Cc1ccc(C(=O)Nc2cccc3ncccc23)cc1[N+](=O)[O-]`, the “activity, negative = inhibition” value was -3.73%. In the case of `O=C(Nc1ccc(O)cc1)c1ccc(NC(=O)c2ccco2)cc1`, the “activity, negative = inhibition” value is reported as 4.74%. With `OCCN1CCN(C(=S)c2ccc(-c3ccccc3)cc2)CC1` the Potency was 11.2 µM (active). For `Cc1cc(=O)[nH]c(SCC(=O)Nc2ccc(Br)cc2)n1`, the “activity, negative = inhibition” value was -7.83%. `CCCC1=Nc2cc(C(=O)NCCN3CCCC3)ccc2Sc2ccccc21` was tested, and the “activity, negative = inhibition” value was -13.9%. `Cc1ccc(-n2c(SCC(=O)N3CCC(C(=O)O)CC3)nc3ccccc3c2=O)cc1C` was tested, and the “activity, negative = inhibition” value was 20.7%. With `CC(=O)N(C1=C(Cl)C(=O)c2ccccc2C1=O)c1ccc(C(=O)O)cc1` the Potency was 2.24 µM (active). For `CCCc1nc2ccccc2c(=O)n1/N=C/c1ccc(O)c(O)c1`, the Potency was 2.51 µM (active). In the case of `CCOc1cccc(NC(=O)C2CCCN(S(=O)(=O)c3ccc(OC)cc3)C2)c1` (stereo unspecified), the “activity, negative = inhibition” value is reported as 0.161%. For `CC(=O)OCCN(CCCn1c(-c2ccncc2)nc2ccccc21)c1nc(-c2ccc(C)cc2)cs1`, the “activity, negative = inhibition” value was -10.8%. `O=S(=O)(Nc1ccc2cn[nH]c2c1)c1ccccc1` was tested, and the “activity, negative = inhibition” value was -18.7%.
